Common to all, as to test: PBM binding z-score (relative to random genomic background probes); higher = stronger binding; sequences stand for … in GC…GCGATTGACAGCGTAGAATGAAGG
Experiment [1] has as its system FXR:RXRa (NR concentration 270 nM, RXRa partner concentration 90 nM). In a few lines: (§1)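 Random background probes are the reference for binding z-scores. These scores derive from regression-normalized fluorescence on custom Agilent 4×180K protein-binding microarrays incubated 1 h with ligand-free nuclear receptor dimers. Binding was detected with antibodies against each partner (one per run).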

The subject of experiment [2] is LXRa:RXRa (NR concentration 270 nM, RXRa partner concentration 90 nM). In a few lines: as §1
Experiment [3] has as its system LXRa homodimer (NR concentration 270 nM). In short, it runs like this: as §1
The subject of experiment [4] is LXRb:RXRa (NR concentration 270 nM, RXRa partner concentration 90 nM). In short, it runs like this:
as §1

In experiment [5] the test system is LXRb homodimer (NR concentration 270 nM). In short, it runs like this:
as §1

Experiment [6] concerns PPARa:RXRa (NR concentration 270 nM, RXRa partner concentration 90 nM). In short, it runs like this:
as §1

Experiment [7] deals with PPARg:RXRa (NR concentration 180 nM, RXRa partner concentration 90 nM). In short, it runs like this: as §1
In experiment [8] the test system is PPARg:RXRa 270nM:90nM, anti-RXR (NR concentration 270 nM, RXRa partner concentration 90 nM). In a few lines: as §1
Experiment [9] has as its system PPARg:RXRa 30nM:10nM, anti-RXR (NR concentration 30 nM, RXRa partner concentration 10 nM). In short, it runs like this: as §1
In experiment [10] the test system is PPARg:RXRa 90nM:30nM, anti-RXR (NR concentration 90 nM, RXRa partner concentration 30 nM). In a few lines:
as §1

The subject of experiment [11] is PPARg:RXRa DBDmut IVT, anti-RXR (DBD mutation: RXRa K156A/R161A, NR concentration 270 nM, RXRa partner concentration 90 nM). In a few lines: as §1
The test system of experiment [12] is PPARg:RXRa IVT, anti-PPARg (NR concentration 270 nM, RXRa partner concentration 90 nM). In short, it runs like this:
as §1

Experiment [13] deals with PPARg DBDmut:RXRa IVT, anti-PPARg (DBD mutation: PPARg1 K132A/R137A, NR concentration 270 nM, RXRa partner concentration 90 nM). In a few lines:
as §1

Experiment [14] concerns PPARg DBDmut IVT, anti-PPARg (DBD mutation: PPARg1 K132A/R137A, NR concentration 270 nM). In short, it runs like this: as §1
Experiment [15] deals with PPARg homodimer (NR concentration 180 nM). In short, it runs like this:
as §1

Experiment [16] deals with PXR:RXRa (NR concentration 270 nM, RXRa partner concentration 90 nM). In short, it runs like this:
as §1

Experiment [17] relates to PXR homodimer (NR concentration 270 nM). In short, it runs like this: as §1
For experiment [18], the system named is RARa:RXR (NR concentration 270 nM, RXRa partner concentration 90 nM). In a few lines: as §1
Experiment [19] deals with RARa homodimer (NR concentration 270 nM). In short, it runs like this: as §1
Experiment [20] deals with RARb:RXRa (NR concentration 270 nM, RXRa partner concentration 90 nM). In short, it runs like this: as §1

Regarding TGAATGAGGTTAAAGATCCGGGAACGTGGCGTCG, the PBM binding z-score in experiment [1] was 2.36; in experiment [2], 1.91; in [3], -0.227; in experiment [4], 1.13; in [5], 0.309; in experiment [6] it was 3.14. Besides, the PBM binding z-score in [7] was determined as 2.27; in experiment [8], 3.37; in experiment [9], 1.55; in experiment [10], 2.9; in experiment [11] it was 2.22; in experiment [12], 2.41. In addition, the PBM binding z-score in [13] was 0.774; in experiment [14], 0.25; in [15] it was 0.436; in experiment [16] it was 1.11; in experiment [17] it was -0.152; in experiment [18] it was 1.84. Moreover, the PBM binding z-score in [19] is -0.669; in experiment [20], 1.72.
On to ACTAGTTGGTCAGCTGAGGTCACACAGAATTCGG, for which the PBM binding z-score in experiment [1] amounted to 3.75; in experiment [2] it was 3.32; in experiment [3] it was 2.31; in experiment [4], 3.64; in experiment [5], 0.768; in experiment [6] it was 3.8. Besides, the PBM binding z-score in experiment [7] worked out at 1.87; in experiment [8], 2.46; in experiment [9] it was 0.831; in experiment [10], 1.73; in experiment [11], 1.48; in experiment [12], 3.02. For the same sequence, the PBM binding z-score in [13] came out at 0.452; in experiment [14], 0.375; in experiment [15], 2.18; in experiment [16] it was 5.36; in [17], 1.87; in [18] it was 4.56. Besides, the PBM binding z-score in experiment [19] worked out at 0.455; in experiment [20], 3.72.
As for CAAACTAGGCCACGAAAGGTCAAAGTCGAATGAC, the PBM binding z-score in [1] stood at 5.14; in experiment [2], 6.19; in [3] it was 5.85; in experiment [4], 5.69; in experiment [5] it was 1.75; in experiment [6] it was 6.2. For the same sequence, the PBM binding z-score stood at 7.45 in [7]; 6.7 in [8]; 4.3 in experiment [9]; 6.62 in [10]; 7.17 in experiment [11]; 7.41 in experiment [12]. The PBM binding z-score in [13] turned out to be 1.6; in [14], 1.85; in experiment [15], 4.86; in experiment [16], 5.73; in experiment [17] it was 1.95; in experiment [18], 6. In addition, the figures for the PBM binding z-score in experiment [19] and in [20] were 2.49 and 4.68, respectively.
On to CTCGAAAGGTCGTGCTCAGGTAAGTATACCAAAC, for which the PBM binding z-score in experiment [1] was found to be 5.43; in experiment [2], 4.11; in experiment [3] it was 0.35; in experiment [4], 3.55; in experiment [5], 0.134; in experiment [6], 5.08. Moreover, the PBM binding z-score in experiment [7] is 2.41; in experiment [8], 4.23; in experiment [9], 1.01; in [10], 2.94; in experiment [11], 0.999; in experiment [12], 1.78. In addition, the PBM binding z-score in experiment [13] was 0.44; in [14] it was -0.41; in [15], 1.63; in experiment [16], 3.24; in experiment [17], 0.482; in experiment [18], 3.73. Moreover, the PBM binding z-score is 0.0606 in [19] and 3.99 in experiment [20].
On to TGAATGAGGTTATAAGATCAGGGATCGTTGCAAA, for which the PBM binding z-score in experiment [1] is 1.25; in experiment [2], 1.28; in experiment [3], -0.202; in experiment [4], 0.676; in experiment [5], -0.353; in experiment [6], 2.81. For the same sequence, the PBM binding z-score was determined as 1.56 in experiment [7]; 2.12 in experiment [8]; 0.946 in experiment [9]; 1.28 in experiment [10]; 0.979 in [11]; 1.86 in experiment [12]. Also, the PBM binding z-score in [13] stood at 1.31; in [14], 0.477; in experiment [15] it was 0.305; in [16], 0.783; in [17], 0.0722; in [18], 1.24. Also, the figures for the PBM binding z-score in experiment [19] and in experiment [20] were 0.256 and 0.862, respectively.
Take GCAACGAGGGCAAGTTGATAGCAGAGTTTGATGG: the PBM binding z-score in experiment [1] was 0.996; in [2] it was 0.513; in [3], -0.434; in experiment [4] it was 0.332; in [5], -0.572; in experiment [6], 1.49. The PBM binding z-score in [7] was determined as 0.841; in experiment [8], 1; in [9] it was 0.0166; in experiment [10], 0.481; in [11], 2.75; in experiment [12], 1.85. For the same sequence, the PBM binding z-score was -0.194 in experiment [13]; -0.32 in experiment [14]; 0.288 in experiment [15]; 0.924 in experiment [16]; 0.464 in experiment [17]; 0.816 in [18]. Further, the PBM binding z-score in [19] was -0.0307; in [20], 2.8.
